Laboratory results taken from PubChem BioAssay (Tox21).
Results filed as inconclusive are left out. A call without a number means that no potency is given here. The source made the active and inactive calls. Calls come from the whole dose curve; as a rule, active = well fitted curve in the direction sought with a large enough effect in the repeat runs; inconclusive = weak or mixed curves; inactive = no such curve, though single readings can be large; an effect the other way counts as inactive or inconclusive.

What was measured:
[1] = qHTS assay to test for compound auto fluorescence at 535 nm (green) in HEK293 cells (AID 720680)
[2] = qHTS assay to test for compound auto fluorescence at 460 nm (blue) in HEK293 cell free culture (AID 720681)
Procedure, shortened: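 Test compounds were pinned into cell-free culture medium (DMEM with 10% FBS) and fluorescence was read directly at Ex/Em 405/460 nm. Signals were expressed as fluorescence equivalents of triamterene, with DMSO vehicle as control.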

[3] = qHTS assay to test for compound auto fluorescence at 535 nm (green) in HEK293 cell free culture (AID 720682)
Procedure, shortened: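 DMEM + 10% FBS, cell-free; cpd or DMSO pinned in; Ex485/Em535 read; output as fluorescein-equivalent signal.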

[4] = qHTS assay to test for compound auto fluorescence at 590 nm (red) in HEK293 cell free culture (AID 720683)
Procedure, shortened: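 Tox21 10K library compounds were pinned into cell-free DMEM with 10% FBS and fluorescence was read at excitation 540 nm. Activity is expressed as Rose Bengal sodium equivalency.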

[5] = qHTS assay to test for compound auto fluorescence at 460 nm (blue) in HepG2 cell free culture (AID 720685)
Procedure, shortened: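 Cell-free plates of MEM plus 10% FBS received 23 nL compound or DMSO vehicle; blue-channel (405/460 nm) intensity scored against triamterene as reference fluorophore.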

[6] = qHTS assay to test for compound auto fluorescence at 460 nm (blue) in HepG2 cells (AID 720687)
Procedure, shortened: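 Cells (2,000/well in MEM with 10% FBS) attached overnight at 37 C, then were exposed to compound or DMSO for 1 hr at 37 C, 5% CO2. Fluorescence read at Ex/Em 405/460 nm, expressed as triamterene-equivalent signal.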

[7] = qHTS assay to identify small molecule antagonists of the glucocorticoid receptor (GR) signaling pathway - cell viability counter screen (AID 720693); note: nearly all actives have a fitted effect of over 55% in size
[8] = qHTS assay for identifying genotoxic compounds that show differential cytotoxicity against isogenic chicken DT40 cell lines with known DNA damage response pathways - wild type cell line (AID 743012); note: potency is the fitted concentration of half-maximal effect; nearly all actives have a fitted effect of over 60% in size
Procedure, shortened: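 Viability by ATP luminescence (CellTiter-Glo, 30 min RT) after 40 h compound treatment at 37 C/5% CO2, using 300 parental DNA repair-proficient DT40 cells per well.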

[9] = qHTS assay for identifying genotoxic compounds that show differential cytotoxicity against isogenic chicken DT40 cell lines with known DNA damage response pathways - Rad54/Ku70 mutant cell line (AID 743015); note: potency is the fitted concentration of half-maximal effect; nearly all actives have a fitted effect of over 60% in size
[10] = qHTS assay to identify small molecule antagonists of the androgen receptor (AR) signaling pathway - cell viability counter screen (AID 743033; note: nearly all actives have a fitted effect of over 45% in size)
[11] = target: Androgen receptor (Homo sapiens) (UniProt P10275); experiment: qHTS assay to identify small molecule agonists of the androgen receptor (AR) signaling pathway using the MDA cell line (AID 743040; note: potency is the fitted concentration of half-maximal effect; nearly all actives have a fitted effect of over 20% in size)
Procedure, shortened: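 Cell-based luciferase reporter: MDA-kb2, MMTV promoter (AR + GR response elements). 16 h compound exposure at 37C; ONE-Glo, 30 min RT, luminescence.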

[12] = qHTS assay to identify small molecule antagonists of the androgen receptor (AR) signaling pathway using the MDA cell line - cell viability counter screen (AID 743041; note: nearly all actives have a fitted effect of over 45% in size)
Procedure, shortened: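 In this qHTS counter assay, fluorescence intensity after CellTiter-Fluor addition indicated viability of MDA-kb2 AR-luc cells given compounds and R1881 for 16 h at 37C.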

[13] = qHTS assay for identifying genotoxic compounds that show differential cytotoxicity against isogenic chicken DT40 cell lines with known DNA damage response pathways - Rev3 mutant cell line (AID 743014); note: potency is the fitted concentration of half-maximal effect; nearly all actives have a fitted effect of over 55% in size

Androgen receptor (Homo sapiens), sequence (P10275 whole entry, looked up): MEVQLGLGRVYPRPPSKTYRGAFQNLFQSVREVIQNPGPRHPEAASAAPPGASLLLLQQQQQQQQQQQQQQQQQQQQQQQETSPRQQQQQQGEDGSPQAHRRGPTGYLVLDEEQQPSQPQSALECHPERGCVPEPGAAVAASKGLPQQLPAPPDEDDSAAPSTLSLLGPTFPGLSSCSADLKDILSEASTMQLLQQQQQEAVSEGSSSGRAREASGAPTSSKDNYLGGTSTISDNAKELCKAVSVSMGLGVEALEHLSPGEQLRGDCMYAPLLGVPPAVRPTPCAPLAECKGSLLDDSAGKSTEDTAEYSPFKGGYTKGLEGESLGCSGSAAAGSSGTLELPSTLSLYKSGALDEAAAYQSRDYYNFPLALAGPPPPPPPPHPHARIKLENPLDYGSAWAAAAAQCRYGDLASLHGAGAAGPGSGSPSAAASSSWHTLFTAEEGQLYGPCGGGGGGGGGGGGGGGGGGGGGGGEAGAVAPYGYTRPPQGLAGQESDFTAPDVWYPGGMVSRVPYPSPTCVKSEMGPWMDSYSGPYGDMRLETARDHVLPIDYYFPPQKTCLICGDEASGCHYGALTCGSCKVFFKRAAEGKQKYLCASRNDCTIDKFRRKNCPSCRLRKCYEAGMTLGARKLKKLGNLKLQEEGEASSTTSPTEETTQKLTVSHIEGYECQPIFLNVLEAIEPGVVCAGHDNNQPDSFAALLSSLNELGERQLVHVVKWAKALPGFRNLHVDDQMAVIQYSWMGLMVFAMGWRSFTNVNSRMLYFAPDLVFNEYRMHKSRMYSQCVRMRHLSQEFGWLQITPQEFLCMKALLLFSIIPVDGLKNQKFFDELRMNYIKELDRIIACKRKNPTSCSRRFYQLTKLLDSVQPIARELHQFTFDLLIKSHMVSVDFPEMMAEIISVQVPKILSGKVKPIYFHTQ

Nc1ccc(C(=O)Nc2ccccc2N)cc1
outcome [1]: inactive
Potency [2]: inactive
outcome [3]: inactive
outcome [4]: inactive
Potency [5]: inactive
Potency [6]: inactive
Potency [7]: inactive
Potency [8]: 1.5 µM (active)
Potency [9]: 1.88 µM (active)
Potency [10]: inactive
Potency [11]: 10.6 µM (active)
Potency [12]: inactive

OCC1CC2CC1C1CCC(CO)C21 (stereo unspecified)
outcome [1]: inactive
Potency [2]: inactive
outcome [3]: inactive
outcome [4]: inactive
Potency [5]: inactive
Potency [7]: inactive
Potency [13]: 54.5 µM (active)
Potency [10]: inactive

CCOC(=O)[C@H](CCc1ccccc1)N[C@H]1CCc2ccccc2N(CC(=O)O)C1=O
outcome [3]: inactive
